Assay outcomes from PubChem.
NSD2 inh = NSD2 histone methyltransferase inhibitors, primary screen, biochemical, AlphaScreen, single concentration, set 2 | Histone-lysine N-methyltransferase NSD2 (Homo sapiens), O96028 | NSD2 peptide methylation, 120 min | inhibition, % at 12.5 µM | 0.54% of 310,000 active | AID 743445, 2014; in the data active = inhibition above about 50%
PfHsp90 set2 = growth inhibition of PfHsp90-expressing yeast, primary screen, antimalarial PfHsp90 inhibitor project, S. cerevisiae, BacTiter-Glo luminescence, single point, set 2; inhibition, % at 9.4 µM; 0.32% of 310,000 active; BacTiter-Glo ATP, 48 h; yeast lacking PDR1 and PDR3 efflux regulators;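 active = every replicate shows inhibition above about 80%, whatever the replicate mean, limit read from the data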;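 note: 0% = DMSO neutral controls and 100% = 20 µM radicicol positive controls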
SIRT5 block = SIRT5 desuccinylase inhibitors, primary screen, biochemical, fluorescence imaging, single point, set 5; Purified SirT5, succinyl-peptide AMC, trypsin-coupled fluorescence; 1.1% of 330,000 active; NAD-dependent protein deacylase sirtuin-5, mitochondrial (Homo sapiens), Q9NXA8; inhibition, % at 15 µM; AID 652115, 2013; in the data active = inhibition above about 15%
Target sequence (Q9NXA8 whole entry, looked up): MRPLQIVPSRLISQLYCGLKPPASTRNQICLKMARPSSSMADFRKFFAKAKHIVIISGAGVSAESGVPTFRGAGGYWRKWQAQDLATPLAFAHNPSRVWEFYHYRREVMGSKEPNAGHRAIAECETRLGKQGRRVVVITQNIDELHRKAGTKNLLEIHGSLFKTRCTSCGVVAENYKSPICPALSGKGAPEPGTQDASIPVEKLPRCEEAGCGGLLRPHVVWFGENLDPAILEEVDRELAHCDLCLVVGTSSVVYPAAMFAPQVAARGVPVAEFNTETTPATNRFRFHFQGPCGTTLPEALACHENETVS
ARNT TACC3 PPI = disruptors of ARNT/TACC3 protein interaction, primary screen, biochemical, AlphaScreen, single concentration | Transforming acidic coiled-coil-containing protein 3 (Homo sapiens), Q9Y6A5 | AlphaScreen His-ARNT PAS-B/GST-TACC3 binding, luminescence; TACC3 fragment carries E629A point mutation | inhibition, % at 9.99 µM | 0.66% of 390,000 active | AID 623870, 2012;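 active = mean inhibition of replicates at least 50% and at least half of replicates each reaching 50%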;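 note: 0% = complete ARNT plus TACC3 wells and 100% = ARNT alone without TACC3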
CASP6 VEID inh = human caspase-6 inhibitors, primary screen, biochemical, VEID-R110 fluorescence, single point, set 2; inhibition, % at 12.5 µM; 0.53% of 350,000 active; P55212; purified caspase-6, Z-VEID-R110 cleavage fluorescence;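 active = mean inhibition across replicates at least about 35%, with every replicate also reaching that limit, limit read from the data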;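 note: 0% = median of neutral control wells and 100% = no fluorescence left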
Target sequence (P55212 24-179 limits assumed): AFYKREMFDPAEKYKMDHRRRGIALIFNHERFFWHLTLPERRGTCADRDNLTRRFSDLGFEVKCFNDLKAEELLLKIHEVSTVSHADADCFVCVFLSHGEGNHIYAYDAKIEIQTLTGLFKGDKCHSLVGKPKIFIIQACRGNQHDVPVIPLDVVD
Target sequence (P55212 194-293 limits assumed): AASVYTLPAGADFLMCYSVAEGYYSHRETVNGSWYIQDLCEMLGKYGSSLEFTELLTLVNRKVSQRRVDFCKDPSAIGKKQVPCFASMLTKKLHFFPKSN
* hit, by the source's call; / = not tested or not shown; + = active, no number. Sampled rows, rich in hits. Any-hit rate of the full collection: about 2.1%.

SMILES | NSD2 inh | PfHsp90 set2 | SIRT5 block | ARNT TACC3 PPI | CASP6 VEID inh
C[C@H](NC(=O)[C@H](Cc1ccccc1)n1c(=O)[nH]c2ccccc2c1=O)C(=O)N1CCC(C(=O)O)CC1 | / | 9 | 15* | -17 | -4
C[C@@H]1CN([C@H](C)CO)C(=O)c2cccc(NC(=O)C3CCOCC3)c2O[C@@H]1CN(C)S(=O)(=O)c1ccc(F)cc1 | / | / | -1 | -6 | -1
O=C(N/N=C(\Cc1ncc[nH]1)c1ccccc1)c1ccccc1 | -13 | / | -2 | / | 0
Cc1ccccc1-c1ccccc1[C@H]1[C@@H](C#N)N(C(=O)c2ccccc2)[C@@H]1CO | / | / | 26* | / | 0
Cc1ccc(S(=O)(=O)Nc2ccc3c(c2)C(=O)N([C@H](C)CO)C[C@H](C)[C@@H](CN(C)C(=O)Nc2ccccc2)OCCCC[C@@H](C)O3)cc1 | / | / | 2 | -1 | 0
C[C@H](CO)N1C[C@H](C)[C@@H](CN(C)Cc2ccc(Cl)c(Cl)c2)OCCCC[C@H](C)Oc2ccc(NS(=O)(=O)c3cccs3)cc2C1=O | / | / | 19* | 3 | -2
C[C@H](CO)N1C[C@H](C)[C@H](CN(C)CC2CCCCC2)Oc2ccc(NS(=O)(=O)c3ccc(F)cc3)cc2CC1=O | / | 15 | 10 | 2 | 2
Cc1ccc(O)c(/C=N/NC(=O)CN2CCCC2)c1 | -3 | -15 | 2 | 66* | -16
O=C(C#Cc1ccccc1)c1ccccc1 | -2 | / | -4 | / | -1
COc1ccc(C(=O)N(C)Cc2ccccc2)cc1Br | -4 | / | 18* | / | 2
C[C@H]1CN([C@@H](C)CO)C(=O)c2cc(NC(=O)Nc3ccc(C(F)(F)F)cc3)ccc2O[C@H]1CN(C)Cc1ccncc1 | / | / | 3 | -1 | -1
O=C(CSc1nc2ccccc2c(=O)[nH]1)Nc1ccc(C(=O)O)cc1 | 3 | 5 | -1 | 6 | 37*
CCOc1ncccc1C(=O)OC(C)C(=O)Nc1ccc(N2CCOCC2)cc1 (stereo unspecified) | -2 | 1 | 2 | 1 | 35*
Cc1ccc(NC(=S)NCc2ccco2)c(C)c1 | -3 | -3 | 80* | -4 | -4
O=C1CNC(=O)/C1=C\c1ccc(O)cc1 | 0 | 3 | 2 | -3 | 9
NC(=O)NC(=O)CC1S/C(=N/N=C2\CSC(=O)N2)NC1=O (stereo unspecified) | -27 | / | 4 | 53* | 0
C[C@@H]1CN([C@H](C)CO)C(=O)c2cc(NC(=O)C3CC3)ccc2O[C@H]1CN(C)C | / | / | 0 | 49* | 1
CC(=O)N[C@H]1CC[C@@H](CC(=O)NCc2ccc(Cl)cc2)O[C@@H]1CO | / | / | 0 | -11 | 1
O=C(c1ccccn1)N1C[C@@H]2[C@H](c3ccccc31)[C@@H](CO)N2C(=O)Cc1ccccc1 | / | / | -2 | 34 | 33
CN(C)S(=O)(=O)c1cccc(NC(=S)N/N=C/c2ccc(O)c(O)c2O)c1 | -6 | 8 | 3 | 69* | 38*
C[C@@H]1CN([C@H](C)CO)C(=O)c2c(c3ccccc3n2C)-c2ccccc2CO[C@H]1CN(C)C(=O)[C@@H]1CCCN1C | / | / | 2 | 2 | 0
CCOc1cc2nc(-c3ccc(OC)c(OC)c3)nc(NCCCN3CCOCC3)c2cc1OC | 3 | / | / | 55* | /
CCOC(=O)CSc1nnc(-c2cc(OC)c(OC)c(OC)c2)o1 | 0 | 7 | -5 | -3 | 2
CC1=Nc2ccccc2/C1=C/c1sc(=S)n(-c2cccc(C(=O)O)c2)c1O | 18 | -16 | 17* | 36 | 6
CCn1c(=O)cc(OCC(=O)NCCc2ccc(OC)c(OC)c2)c2ccccc21 | 0 | -3 | 20* | 1 | -2
SMILES | NSD2 inh | PfHsp90 set2 | SIRT5 block | ARNT TACC3 PPI | CASP6 VEID inh
O=C(C[C@H]1C[C@@H]2c3cc(NC(=O)C4CCC4)ccc3O[C@@H]2[C@H](CO)O1)NCC(F)(F)F | / | / | -2 | -8 | -1
CCOCCCNC(=O)CCCC1=NS(=O)(=O)c2ccccc2N1 | -5 | -11 | 0 | + | -12
CN(C)c1ccc(/C=C2\SC(=S)N(Nc3ncc(C(F)(F)F)cc3Cl)C2=O)cc1 | -2 | / | / | 0 | /
Cc1ccc(S(=O)(=O)Oc2ccc(/C=C3\C(=N)N4N=C(S(C)(=O)=O)SC4=NC3=O)cc2)cc1 | 47 | 13 | 12 | 5 | 59*
CCn1c(CNc2ccc(Cl)cc2)nnc1SCc1ccccc1 | 2 | 93* | / | / | /
CCCNC(=O)N1[C@H](C#N)[C@H](c2ccccc2-c2ccccc2)[C@@H]1CO | / | / | 2 | / | -1
O=S(=O)(N[C@H]1CC[C@H](CCn2cc(C3(O)CCCC3)nn2)O[C@H]1CO)c1ccc(F)cc1 | / | / | -1 | -14 | 2
Oc1cc2c(cc1O)C1c3ccc(O)c(O)c3OCC1(O)C2 (stereo unspecified) | / | -1 | 1 | 10 | 42*
COc1ccc(S(=O)(=O)N2CC[C@@H]3[C@@H](CO)Nc4ccc(C5=CCCCC5)cc4[C@@H]32)cc1 | / | / | 7 | / | 0
COc1cccc(CNC(=O)C[C@@H]2C=C[C@H](NC(=O)C3CC3)[C@H](CO)O2)c1 | / | / | -2 | -2 | -2
Cc1ccn(CC(=O)N/N=C/c2cc([N+](=O)[O-])ccc2O)n1 | -7 | 14 | / | / | /
CCOc1nc(NCCO)nc(Nc2cc(Cl)ccc2OC)n1 | -2 | / | -1 | -5 | 2
C[C@H](O)C#Cc1ccc([C@@H]2[C@@H](CO)N3CCCCN(CC4CCOCC4)C[C@H]23)cc1 | / | / | / | -6 | /
COc1cc(C#N)ccc1OCC(=O)NCc1cccs1 | -2 | 1 | -5 | -6 | -1
Cc1c(Cl)sn(-c2ccc(Cl)cc2)c1=O | -1 | 111* | -4 | -1 | 1
C[C@@H]1CN([C@@H](C)CO)S(=O)(=O)c2ccc(C#Cc3ccc(F)cc3)cc2O[C@@H]1CN(C)C(=O)NC1CCCCC1 | / | / | 16* | 7 | 0
